# From the supplement of paper PMC6555819
# Tested on: VDR:RXRa (NR concentration 270 nM, RXRa partner concentration 90 nM)
# Experiment: PBM binding z-score (relative to random genomic background probes); higher = stronger binding; sequences stand for … in GC…GCGATTGACAGCGTAGAATGAAGG
# Method: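 Protein-binding microarray (Agilent 4x180K custom design, double-stranded 60-nt probes: 5' GC cap, 34-nt variable region, 24-nt constant primer region; full probe sequence given). Purified or IVT nuclear receptor:RXRα heterodimers (3:1 NR:RXRα, mostly 270:90 nM) or homodimers were incubated for 1 h in PBS with 2% milk and no ligand, then detected with Alexa488 antibodies. Fluorescence from o1-orientation probes (~5 replicates averaged) was converted to z-scores against 500 random hg19 background probes. Variable regions are seed direct-repeat (DR0–DR5) sites, all their single-nucleotide variants and half-site ablations.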
row,Sequence,PBM binding z-score
1,TCTTGTAGATCAAGCAGGGTAAGAAAGCCTGAGT,0.33
2,CATACAGGGTCAGCTAGGTCAGAGTAGGGACGGC,5.76
3,TCTTGTAGATCACAGGTTAAGAAAGCCGAAGCCT,0.396
4,TAGCCTAGGTTATTGGGCCAGTATAGTACGCATC,-0.034
5,TCTTATAGATCAAGCAGGTTAAGAAAGCCTGAGT,0.894
6,TGAATGAGGTTATTAGATCAGGGAACGTTGCAAA,0.99
7,ACTATTAGTTCACTTAGGGCAACCGATACGACGC,2.52
8,ATCGAAAGGTCGTGAGGTGGGTATACAGAAAGGC,3.58
9,TCGAGTAGGTTCGTCGGGGCATTCAGCCAACATA,1.79
10,TCATATAGCTAATACAGGTGAAAGTCGGCATCTA,0.529
11,CCTCAAAGTTCAAGGTAACGTAACAGAAAGCAGC,4.07
12,TCTTGTAGATCAATAAAGGTTAAGAAAGTGCGCT,2.18
13,TCGAGTAGGTTAGTCGGGTCATTCAGCCAACATA,4.88
14,TCGAGCAGGTTAGGGGCATTCAGAATGGCGTCGA,0.187
15,CCTTACGAGTCACTCCAGGTTATAGCATCGGAGT,1.24
16,ATCTCTAGGTATAAGTTCAGTGAATCCCGAGGAT,0.837
17,TCTTGTAGATCAATACAGGTTAAGAAAGTGCGCT,1.26
18,TCTTGTAGATCAAGCAGGTTGAGAAAGCCTGAGT,0.285
19,CAAACTGGGTCAAAGGTCAAAGTCGAGCCAACCA,6.65
20,GTACCAAGGTGAATAGGTCGGTGATGAGTAGGCG,0.312

row,Sequence,PBM binding z-score
1,CCGACTCGGGCATAAGGTTACCATAAGCCAGCCC,-0.121
2,ATCTCTAGGTAACCAAGTTCGGTGAATGCCGAAC,1.83
3,GCGACTGGGGCAAAGAAGGTTACCATAAGGTTGG,0.733
4,CCTACTTGGCCATTCAGAGGTCATTGATCATATG,4.04
5,AGAATGAGGGTACCAAAGATCAGGGAAACGCTTG,0.0257
6,ACTAGCAGGCCAAGTTTGGGTTACTCAAACAAAG,-0.254
7,ATACCAAGGTGATCGTGAGGGCGTTGATACTAAC,1.42
8,CCTAGCAGGCCAATCTGGGTCTCTCAAGGCTTGA,-0.64
9,CTACCAAGGTGAGCAAGGTCGTTGATTACTATTC,5.03
10,ACTCTTAGTTGACTTAGGGCAACCGATACGACGC,0.416
11,ACAGACAGGTGAGTCAAGGTAACTCAGCTGGACG,-0.187
12,CGAACTAGGTCATTGACAGGGCAGTGAATAGTAA,2.15
13,CTCGAAAGGTCGTGCTCAGGGGAGTATACCAAAC,3.14
14,GGAACGAGGGCATTCGAGTTGCTAGCATGGCGAT,2.71
15,ATATGTAGGTGACATCCGGGTCATTCAGGCTATG,4
16,CCAGACAAGTGAAAGGTAACTCAGTCTGGTACGC,0.274
17,TCGAGTACGTTACCAATGGGGCATTCAGCTTTCT,0.458
18,CAAACTAGGTCAAGGTCCAAGTCGGTTTGTGCCA,2.18
19,GGAACGAGGGCAGAGTTGATAGCATCTGTCGACG,0.0819
20,CCTAGCAGGCCAGCGTCACTCAAGCATTTCGCTT,-0.645
